According to PubChem BioAssay (Tox21):
Where “and” joins values, the source holds several entries; their conditions need not be identical. Equal values may be shown once. Some compounds were tested as several samples or in several runs, with calls that do not always agree. Calls of active or inactive are those of the source. Entries that show only a call come without a potency. Unless noted, calls come from the whole dose curve; as a rule, active = well fitted curve in the direction sought with a large enough effect in the repeat runs; inconclusive = weak or mixed curves; inactive = no such curve, though single readings can be large; an effect the other way counts as inactive or inconclusive.

What was measured:
[1] = qHTS assay to identify small molecule antagonists of the thyroid receptor (TR) signaling pathway - cell viability counter screen (AID 743064); note: nearly all actives have a fitted effect of over 50% in size; note: potency is the fitted concentration of half-maximal effect
Method in brief: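 In-well cytotoxicity read by CellTiter-Fluor (30 min, 37 C) following 23.5 h exposure of GH3 cells bearing a TRE-luciferase sensor. Compounds were added alongside 1 nM (final) T3 to drive TR transactivation.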

[2] = qHTS assay to identify small molecule antagonists of the thyroid receptor (TR) signaling pathway (AID 743065); note: nearly all actives have a fitted effect of over 55% in size; note: potency is the fitted concentration of half-maximal effect
Method in brief: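 GH3.TRE-Luc rat pituitary cells carrying two TR response elements driving luciferase were plated for 4 h, given compound plus 1 nM T3 (final), and incubated 23.5 h at 37 C. ONE-Glo luminescence measured reporter inhibition; CellTiter-Fluor fluorescence tracked cytotoxicity.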

[3] = target: Estrogen receptor (Homo sapiens) (UniProt P03372); assay: qHTS assay to identify small molecule antagonists of the estrogen receptor alpha (ER-alpha) signaling pathway (AID 743069; active = well fitted curve in the direction sought with a large enough effect in the signal ratio in the repeat runs, not every such curve was filed as active; inconclusive = weak or mixed curves, or effect the other way; inactive = no such curve, though single readings can be large or run the other way; the % refers to the signal ratio; note: potency is the fitted concentration of half-maximal effect)
Estrogen receptor (Homo sapiens), sequence (P03372 whole entry, looked up): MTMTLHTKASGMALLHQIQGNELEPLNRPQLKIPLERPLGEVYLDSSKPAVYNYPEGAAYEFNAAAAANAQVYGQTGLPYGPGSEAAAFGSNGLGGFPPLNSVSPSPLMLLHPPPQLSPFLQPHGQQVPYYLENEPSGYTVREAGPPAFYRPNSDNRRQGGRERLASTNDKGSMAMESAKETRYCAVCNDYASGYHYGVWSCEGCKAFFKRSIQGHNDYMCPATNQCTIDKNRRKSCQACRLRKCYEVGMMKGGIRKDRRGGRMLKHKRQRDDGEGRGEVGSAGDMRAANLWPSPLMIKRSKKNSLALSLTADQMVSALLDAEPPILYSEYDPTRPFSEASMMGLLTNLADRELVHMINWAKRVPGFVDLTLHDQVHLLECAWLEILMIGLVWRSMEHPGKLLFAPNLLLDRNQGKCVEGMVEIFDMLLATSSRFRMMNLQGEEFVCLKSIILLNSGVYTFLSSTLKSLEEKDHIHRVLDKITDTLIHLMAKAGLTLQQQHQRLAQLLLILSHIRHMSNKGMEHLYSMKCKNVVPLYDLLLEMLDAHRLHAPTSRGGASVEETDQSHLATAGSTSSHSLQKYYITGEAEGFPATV
Method in brief: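 Estradiol-stimulated ER-alpha-UAS-bla HEK293 cells, 18 hr compound exposure at 37C. LiveBLAzer B/G substrate, 2 hr RT, fluorescence read.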

[4] = qHTS assay to identify small molecule antagonists of the estrogen receptor alpha (ER-alpha) signaling pathway - cell viability counter screen (AID 743074; calls by dose curve;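 note: HEK293 cells carrying ER-alpha-UAS-bla reporter stimulated with 17beta-estradiol; nearly all actives have a fitted effect of over 45% in size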; note: potency is the fitted concentration of half-maximal effect)
[5] = target: Estrogen receptor (Homo sapiens) (UniProt P03372); assay: qHTS assay to identify small molecule agonists of the estrogen receptor alpha (ER-alpha) signaling pathway (AID 743075; calls by dose curve;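 note: HEK293 GripTite cells with ER-alpha and UAS-driven beta-lactamase reporter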; note: potency is the fitted concentration of half-maximal effect)
[6] = target: Estrogen receptor (Homo sapiens) (UniProt P03372); assay: qHTS assay to identify small molecule agonists of the estrogen receptor alpha (ER-alpha) signaling pathway using the BG1 cell line (AID 743079); conditions: BG1Luc4E2 cells, ERE-luciferase agonist, 22 h; activation: at 70.3 µM (top of the series); note: nearly all actives have a fitted effect of over 20% in size
[7] = qHTS assay to identify small molecule antagonists of the estrogen receptor alpha (ER-alpha) signaling pathway using the BG1 cell line (AID 743080; calls by dose curve;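 note: BG1 cells stimulated with 17beta-estradiol alongside compound; nearly all actives have a fitted effect of over 25% in size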)
Method in brief: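 Luminescence from a 4×ERE-luciferase reporter in BG1-Luc-4E2 cells served as read-out. Cells, pre-cultured 5 days in stripped-serum phenol-red-free medium, were exposed to compound with 17beta-estradiol co-stimulation for 21.5 h at 37 C.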

[8] = qHTS assay to identify small molecule antagonists of the estrogen receptor alpha (ER-alpha) signaling pathway using the BG1 cell line - cell viability counter screen (AID 743081);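 note: compound given together with 17beta-estradiol as the ER stimulus; nearly all actives have a fitted effect of over 45% in size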; note: potency is the fitted concentration of half-maximal effect
Aromatase (Homo sapiens) = Aromatase (Homo sapiens) (UniProt P11511); assay: qHTS assay to identify aromatase inhibitors (AID 743083); note: nearly all actives have a fitted effect of over 55% in size; note: potency is the fitted concentration of half-maximal effect
Aromatase (Homo sapiens), sequence (P11511 whole entry, looked up): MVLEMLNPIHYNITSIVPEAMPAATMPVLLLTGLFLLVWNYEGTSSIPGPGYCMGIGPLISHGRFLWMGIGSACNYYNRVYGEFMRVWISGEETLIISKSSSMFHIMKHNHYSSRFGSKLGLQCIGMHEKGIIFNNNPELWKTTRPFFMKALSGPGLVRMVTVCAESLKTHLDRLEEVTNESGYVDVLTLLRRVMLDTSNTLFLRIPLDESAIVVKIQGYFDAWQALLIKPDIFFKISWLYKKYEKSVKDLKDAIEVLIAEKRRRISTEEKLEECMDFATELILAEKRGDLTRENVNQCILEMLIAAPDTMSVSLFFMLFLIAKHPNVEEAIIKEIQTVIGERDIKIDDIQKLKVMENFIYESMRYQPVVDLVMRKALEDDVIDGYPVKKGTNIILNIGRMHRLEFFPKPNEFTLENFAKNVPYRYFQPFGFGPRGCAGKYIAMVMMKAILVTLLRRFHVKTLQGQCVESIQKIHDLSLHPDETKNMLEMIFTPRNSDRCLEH

[9] = qHTS assay to identify aromatase inhibitors - cell viability counter screen (AID 743084);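 note: cells stimulated with testosterone during compound exposure; nearly all actives have a fitted effect of over 55% in size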; note: potency is the fitted concentration of half-maximal effect
[10] = target: Aryl hydrocarbon receptor (Homo sapiens) (UniProt P35869); assay: qHTS assay to identify small molecule that activate the aryl hydrocarbon receptor (AhR) signaling pathway (AID 743085); note: nearly all actives have a fitted effect of over 15% in size; note: potency is the fitted concentration of half-maximal effect;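 for activation: HG2L7.5c1 human HepG2 liver cells with stably integrated DRE-driven firefly reporter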
Aryl hydrocarbon receptor (Homo sapiens), sequence (P35869 whole entry, looked up): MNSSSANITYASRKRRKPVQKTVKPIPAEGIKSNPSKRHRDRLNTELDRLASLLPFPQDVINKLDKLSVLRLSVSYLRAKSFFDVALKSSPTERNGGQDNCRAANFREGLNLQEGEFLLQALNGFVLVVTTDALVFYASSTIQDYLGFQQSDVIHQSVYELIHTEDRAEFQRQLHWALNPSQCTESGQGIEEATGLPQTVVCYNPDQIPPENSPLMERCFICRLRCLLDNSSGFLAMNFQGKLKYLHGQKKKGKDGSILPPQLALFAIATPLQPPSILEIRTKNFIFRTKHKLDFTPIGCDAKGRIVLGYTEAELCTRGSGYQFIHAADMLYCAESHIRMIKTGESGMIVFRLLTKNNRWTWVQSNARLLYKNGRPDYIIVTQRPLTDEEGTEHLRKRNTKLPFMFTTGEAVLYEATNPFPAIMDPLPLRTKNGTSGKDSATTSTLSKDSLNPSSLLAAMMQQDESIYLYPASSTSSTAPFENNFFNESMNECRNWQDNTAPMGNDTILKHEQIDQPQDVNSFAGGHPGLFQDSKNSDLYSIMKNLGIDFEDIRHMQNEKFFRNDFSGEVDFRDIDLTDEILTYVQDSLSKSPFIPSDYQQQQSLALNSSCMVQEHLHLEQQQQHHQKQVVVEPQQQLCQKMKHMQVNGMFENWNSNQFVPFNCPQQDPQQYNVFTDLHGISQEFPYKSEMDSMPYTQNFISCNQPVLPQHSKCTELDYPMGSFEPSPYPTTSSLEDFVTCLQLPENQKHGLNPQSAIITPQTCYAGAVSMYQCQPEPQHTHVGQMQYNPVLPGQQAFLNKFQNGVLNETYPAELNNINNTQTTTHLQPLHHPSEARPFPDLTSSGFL
Method in brief: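 Luminescence (ONE-Glo) from a dioxin-responsive-element luciferase reporter in HG2L7.5c1 HepG2 cells after 24 hr compound exposure at 37C; viability measured by CellTiter-Fluor fluorescence beforehand.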

[11] = qHTS assay to identify small molecule that activate the aryl hydrocarbon receptor (AhR) signaling pathway - cell viability counter screen (AID 743086); note: nearly all actives have a fitted effect of over 45% in size; note: potency is the fitted concentration of half-maximal effect
Method in brief: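 HepG2-AhR-luc (HG2L7.5c1) cells, 4000/well, were preincubated 5 h at 37C, exposed to compound in qHTS format for 24 hr at 37C, then given CellTiter-Fluor for 30 min; viability was read as fluorescence in the reporter wells.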

[12] = target: Peroxisome proliferator-activated receptor gamma (Homo sapiens) (UniProt P37231); assay: qHTS assay to identify small molecule agonists of the peroxisome proliferator-activated receptor gamma (PPARg) signaling pathway (AID 743094; active = well fitted activation curve with a large enough effect in the signal ratio in the repeat runs, not every such curve was filed as active; inconclusive = weak or mixed curves, or effect the other way; inactive = no such curve, though single readings can be large or run the other way; the % refers to the signal ratio)
Peroxisome proliferator-activated receptor gamma (Homo sapiens), sequence (P37231 whole entry, looked up): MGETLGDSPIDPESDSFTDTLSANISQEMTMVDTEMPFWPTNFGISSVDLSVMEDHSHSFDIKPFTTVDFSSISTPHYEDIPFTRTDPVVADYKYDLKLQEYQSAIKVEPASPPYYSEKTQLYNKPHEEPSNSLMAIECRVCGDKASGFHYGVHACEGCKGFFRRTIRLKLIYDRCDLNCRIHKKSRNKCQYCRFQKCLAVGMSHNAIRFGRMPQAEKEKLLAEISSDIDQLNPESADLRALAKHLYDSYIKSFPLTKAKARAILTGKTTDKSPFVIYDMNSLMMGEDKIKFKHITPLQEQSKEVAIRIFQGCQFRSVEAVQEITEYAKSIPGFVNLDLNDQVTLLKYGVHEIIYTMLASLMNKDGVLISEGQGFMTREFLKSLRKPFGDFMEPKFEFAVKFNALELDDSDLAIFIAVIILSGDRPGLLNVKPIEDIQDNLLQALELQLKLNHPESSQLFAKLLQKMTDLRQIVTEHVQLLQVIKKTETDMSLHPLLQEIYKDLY
Method in brief: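 Quantitative HTS agonist mode: stable HEK293H line with UAS-beta-lactamase reporter under PPARg control, 17 h compound exposure at 37C, fluorescence after 1 h FRET substrate loading at room temperature.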

[13] = qHTS assay to identify small molecule antagonists of the peroxisome proliferator-activated receptor gamma (PPARg) signaling pathway - cell viability counter screen (AID 743194); conditions: Potency: co-treated with 50 nM rosiglitazone unless noted; note: nearly all actives have a fitted effect of over 55% in size; note: potency is the fitted concentration of half-maximal effect
Method in brief: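 PPARg-UAS-bla HEK293H cells were plated, rested 5 h at 37 C, then treated with compounds plus rosiglitazone (50 nM final) for 17 h at 37 C; viability was then read by CellTiter-Glo luminescence after 30 min at room temperature.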

[14] = qHTS assay for small molecule agonists of the antioxidant response element (ARE) signaling pathway (AID 743202; active = well fitted activation curve with a large enough effect in the signal ratio in the repeat runs, not every such curve was filed as active; inconclusive = weak or mixed curves, or effect the other way; inactive = no such curve, though single readings can be large or run the other way; the % refers to the signal ratio)
Method in brief: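 Compounds delivered in DMSO to ARE-bla HepG2 cells (2,000 cells/well, pre-incubated 5 h) and left 16 h at 37 C. LiveBLAzer B/G FRET substrate then added for 2 h at RT before fluorescence reading.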

[15] = qHTS assay for small molecule agonists of the antioxidant response element (ARE) signaling pathway - cell viability counter screen (AID 743203; calls by dose curve; note: nearly all actives have a fitted effect of over 55% in size; note: potency is the fitted concentration of half-maximal effect)
Method in brief: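 Seeded at 2,000 cells/well, ARE-bla HepG2 cells were incubated 5 hrs before compound addition. After 16 hrs of treatment at 37C with 5% CO2, CellTiter-Glo reagent was added and luminescence read 30 min later.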

[16] = qHTS assay for small molecule activators of the heat shock response signaling pathway - cell viability counter screen (AID 743209); note: nearly all actives have a fitted effect of over 50% in size; note: potency is the fitted concentration of half-maximal effect
Method in brief: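 First, HSE-bla HeLa cells were seeded at 1500 cells/well and kept overnight at 37 C. Next, compounds were pinned in and incubated 5 h. After the FRET substrate step, CellTiter-Glo was added and luminescence read 30 min later.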

[17] = qHTS assay for small molecule activators of the heat shock response signaling pathway (AID 743210; active = well fitted activation curve with a large enough effect in the signal ratio in the repeat runs, with a control signal flat, not every such curve was filed as active; inconclusive = weak or mixed curves; the % refers to the signal ratio;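 note: HeLa cells with beta-lactamase reporter driven by heat shock elements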)
Method in brief: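 Reporter gene assay: HeLa cells stably bearing an HSE-bla construct, compound treatment 5 h at 37 C, LiveBLAzer substrate 2.5 h at RT, fluorescence intensity.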

[18] = system: thyroid hormone receptor (rat, GH3 cells); assay: qHTS assay to identify small molecule agonists of the thyroid receptor (TR) signaling pathway (AID 743066; calls by dose curve)
[19] = target: Peroxisome proliferator-activated receptor gamma (Homo sapiens) (UniProt P37231); assay: qHTS assay to identify small molecule antagonists of the peroxisome proliferator-activated receptor gamma (PPARg) signaling pathway (AID 743191; calls by dose curve; note: nearly all actives have a fitted effect of over 30% in size; note: potency is the fitted concentration of half-maximal effect)
Method in brief: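 GeneBLAzer PPARg UAS-bla HEK293H cells carrying a UAS-driven beta-lactamase reporter were plated at 3000 cells/well, preincubated 5 h at 37C, then given compound for 17 h at 37C; LiveBLAzer B/G FRET substrate was read after 1 h at room temperature.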

SMILES	Potency [1]	Potency [2]	Potency [3]	Potency [4]	Potency [5]	Potency [6]	Potency [7]	Potency [8]	Potency (Aromatase (Homo sapiens))	Potency [9]	Potency [10]	Potency [11]	Potency [12]	Potency [13]	Potency [14]	Potency [15]	Potency [16]	Potency [17]	Potency [18]	Potency [19]
ClC1=C(Cl)[C@]2(Cl)[C@H]3[C@H]([C@@H]4C=C[C@H]3C4)[C@@]1(Cl)C2(Cl)Cl	68.5 µM (active) and 61.1 µM (active)	54.5 µM (active)	inactive	inactive	inactive	inactive	inactive	inactive	inactive	inactive	inactive	inactive	inactive	49 µM (active)	inactive	inactive and 54.5 µM (active)	inactive and 24.5 µM (active)	inactive	–	–
CO/N=C(\C(=O)OC)c1ccccc1CO/N=C(\C)c1cccc(C(F)(F)F)c1	34.4 µM (active)	0.969 µM (active)	–	–	–	–	–	–	61.1 µM (active)	–	inactive	inactive	–	–	–	–	inactive	–	inactive	–
O=S1(=O)OCC2C(CO1)C1(Cl)C(Cl)=C(Cl)C2(Cl)C1(Cl)Cl (stereo not drawn)	54.5 µM (active)	48.6 µM (active)	inactive	–	inactive	inactive	–	inactive	54.5 µM (active)	61.1 µM (active)	inactive	inactive	–	inactive	–	inactive	–	–	–	inactive
COP(=O)(OC)Oc1ccc([N+](=O)[O-])cc1	inactive	inactive	–	–	inactive	inactive	inactive	inactive	34.4 µM (active)	inactive	inactive	–	–	–	–	inactive	inactive	–	inactive	17.4 µM (active)
CCCC[N+]1(C)CCCC1 (tested in a mixture with another compound)	inactive	inactive	–	inactive	–	–	–	inactive	inactive	inactive	–	inactive	–	inactive	–	inactive	inactive	inactive	inactive	–
Nc1cc(Cl)ccc1Cl	inactive	inactive	–	inactive	–	–	–	inactive	–	–	–	–	–	inactive	inactive	inactive	inactive	inactive	inactive	–
O=[N+]([O-])C(Br)Br	inactive	inactive	–	inactive	–	–	–	inactive	–	–	inactive	–	inactive	–	–	61.3 µM (active)	inactive	inactive	inactive	–
[C-]1=CC=CC1.[Cl][Zr+2][Cl].c1cc[cH-]c1	inactive	inactive	–	inactive	–	–	–	inactive	–	inactive	–	inactive	–	–	inactive	inactive	inactive	–	inactive	–
CCCCCON=O	inactive	inactive	–	–	–	–	–	inactive	inactive	inactive	inactive	–	inactive	–	inactive	inactive	inactive	inactive	inactive	inactive
O=C1C[C@@H]2OCC=C3CN4CC[C@]56c7ccccc7N1[C@H]5[C@H]2[C@H]3C[C@H]46	inactive	inactive	–	inactive	–	–	–	inactive	inactive	inactive	–	inactive	–	inactive	inactive	inactive	inactive	inactive	inactive	–
C#CC1(O)CCCCC1	inactive	inactive	–	inactive	–	–	–	inactive	inactive	inactive	inactive	–	inactive	inactive	inactive	inactive	inactive	inactive	inactive	inactive
CC(=O)[O][Pb]([c]1ccccc1)([c]1ccccc1)[c]1ccccc1	0.686 µM (active)	0.077 µM (active)	54.9 µM [cytotoxic] (active)	6.92 µM (active)	49 µM [inconclusive] (active)	–	–	10.9 µM (active)	0.193 µM (active)	0.193 µM (active)	inactive	3.86 µM (active)	–	0.11 µM (active)	–	0.172 µM (active)	9.77 µM (active)	–	–	–
CN(C)CCc1c[nH]c2ccccc12	inactive	inactive	–	inactive	–	–	–	inactive	–	inactive	inactive	inactive	–	inactive	inactive	inactive	–	–	inactive	–
[Cl-].[Cl-].[Sn+2]	inactive	inactive	–	inactive	–	–	–	–	inactive	inactive	inactive	inactive	–	inactive	–	inactive	inactive	inactive	inactive	–
O=C(N[C@@H]1N=C(c2ccccc2F)c2cccc3c2N(CC3)C1=O)c1cc2ccccc2[nH]1	inactive	6.68 µM (active)	–	–	–	–	–	–	–	inactive	0.0668 µM (active)	inactive	–	inactive	–	inactive	inactive	–	inactive	–
COCCC#N	inactive	inactive	–	inactive	–	–	–	inactive	inactive	inactive	–	inactive	–	inactive	inactive	inactive	inactive	inactive	inactive	–
CCCCn1cc[n+](C)c1.[Cl][Fe-]([Cl])([Cl])[Cl]	inactive	inactive	–	inactive	–	–	–	inactive	inactive	inactive	inactive	inactive	–	–	–	inactive	inactive	–	inactive	–
